Source: PubChem BioAssay
Results filed as inconclusive are left out. The source made the active and inactive calls.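 The calls were made as follows, unless noted: active = binding below the plate cutoff, the plate median minus 3 SD, with a reading above zero; inconclusive = below the plate cutoff but reading exactly zero; inactive = the rest.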

Key:
[1] = rapamycin-like changes in RPL19A-GFP expression – cell-based, S. cerevisiae, multiplex flow cytometry, primary screen (AID 1862; in the data active = percent of DMSO control GFP below about 86%;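 also: lower values mimic rapamycin by blocking the RPL19A rise seen in DMSO cells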); conditions: S. cerevisiae RPL19A-GFP strain, flow cytometry fluorescence, 3 h; at 10 µM; stronger effect = lower value
[2] = TOR pathway GLN3 branch reporter MEP2-GFP changes – S. cerevisiae, multiplex flow cytometry, primary screen (AID 1867;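 active = GFP response, as percent of the DMSO control, above the screen-wide mean plus 3 SD, about 139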;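 also: median GFP channel fluorescence of barcode-gated MEP2-GFP cells measured by flow cytometry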); conditions: S. cerevisiae MEP2-GFP strain, 3 h, at 10 µM, stronger effect = higher value, 100% means same as DMSO wells
[3] = TOR pathway RTG branch CIT2 reporter changes – S. cerevisiae, GFP fusion, multiplex flow cytometry, primary screen (AID 1870;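 active = percent response above a set limit, the screen-wide mean plus 3 SD, cut at about 130% in these data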;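 also: barcoded CIT2-GFP strain pooled with four other GFP strains with rapamycin as positive control; median GFP fluorescence per well over plate mean of DMSO wells so 100% = DMSO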); conditions: S. cerevisiae CIT2-GFP expression, 3 h, at 10 µM, stronger effect = higher value
[4] = TOR pathway LAP4-GFP level changes – S. cerevisiae, multiplex flow cytometry, primary screen (AID 1873;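 active = GFP signal, as percent of the solvent control, above the screen mean plus 3 SD, about 149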); conditions: S. cerevisiae LAP4-GFP expression, 3 h, at 10 µM, stronger effect = higher value
[5] = yeast AGP1-GFP level changes, GLN3 branch – cell-based, multiplex flow cytometry, S. cerevisiae, primary screen (AID 1887;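 active = GFP signal above the screen-wide mean plus 3 SD, that is over about 124.5% of the solvent control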;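 also: AGP1-GFP fusion strain of S. cerevisiae within a five-strain barcoded multiplex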); conditions: 3 h, at 10 µM, stronger effect = higher value
[6] = reduced mouse 2C T cell binding to pMHC/ICAM-1 vesicles – MLPCN validation set, flow cytometry, LFA-1/ICAM-1 modulator project, pilot screen (AID 2523;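 active = response below a set limit, under 55% cells CD8-positive and vesicle-bound, and CD8 cells' 90th-percentile brightness under 279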;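 as to vesicle binding response: mean PE anti-B7-1 fluorescence of CD8+ cells relative to row control; 100% = QL9-loaded vesicles with DMSO vehicle in the same plate row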); conditions: 2C mouse CD8+ T cells, at 7 µM, stronger effect = lower value; double positive events: measured here: CD8+/vesicle+ event percentage
[7] = biological target: Integrin beta-1 (Homo sapiens) + Integrin alpha-4 (Homo sapiens) (UniProt P13612+P05556); test: alpha4beta1 integrin LIBS antibody binding reduction – U937 cells, HUTS-21 mAb, flow cytometry, validation set, VLA-4 allosteric modulator project, pilot screen (AID 2674;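 active = inhibition above 50%, about 3 SD of the validation set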;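 also: antibody binding induced by the VLA-4 ligand LDV present at three times its Kd; 0% = LDV ligand with antibody and no compound and 100% = antibody without LDV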); conditions: HUTS-21 LIBS mAb binding, at 6.7 µM, stronger effect = higher value, binding induced by LDV ligand
Sequence of Integrin beta-1 (Homo sapiens) + Integrin alpha-4 (Homo sapiens) (P05556 whole entry, looked up): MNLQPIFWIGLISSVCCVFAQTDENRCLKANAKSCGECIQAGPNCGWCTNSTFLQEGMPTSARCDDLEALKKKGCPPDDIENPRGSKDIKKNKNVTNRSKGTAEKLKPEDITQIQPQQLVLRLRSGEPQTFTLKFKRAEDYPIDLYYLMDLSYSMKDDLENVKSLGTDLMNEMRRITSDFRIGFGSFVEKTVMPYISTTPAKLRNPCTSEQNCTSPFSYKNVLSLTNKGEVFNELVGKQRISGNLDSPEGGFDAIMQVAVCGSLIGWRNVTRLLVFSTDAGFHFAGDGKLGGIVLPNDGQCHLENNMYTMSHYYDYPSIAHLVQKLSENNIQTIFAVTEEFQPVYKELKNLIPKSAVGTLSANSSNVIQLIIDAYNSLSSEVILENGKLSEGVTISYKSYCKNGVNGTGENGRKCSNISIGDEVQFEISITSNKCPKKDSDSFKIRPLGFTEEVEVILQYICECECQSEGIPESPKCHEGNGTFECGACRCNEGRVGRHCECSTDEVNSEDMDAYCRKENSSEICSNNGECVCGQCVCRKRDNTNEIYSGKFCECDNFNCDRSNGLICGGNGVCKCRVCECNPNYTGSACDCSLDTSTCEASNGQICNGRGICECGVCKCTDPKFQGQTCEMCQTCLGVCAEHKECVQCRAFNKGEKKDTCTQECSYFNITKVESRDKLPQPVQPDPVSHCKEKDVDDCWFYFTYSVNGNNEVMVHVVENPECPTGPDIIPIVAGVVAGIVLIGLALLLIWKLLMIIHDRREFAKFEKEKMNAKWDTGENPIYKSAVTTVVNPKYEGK
Sequence of Integrin beta-1 (Homo sapiens) + Integrin alpha-4 (Homo sapiens) (P13612 whole entry, looked up): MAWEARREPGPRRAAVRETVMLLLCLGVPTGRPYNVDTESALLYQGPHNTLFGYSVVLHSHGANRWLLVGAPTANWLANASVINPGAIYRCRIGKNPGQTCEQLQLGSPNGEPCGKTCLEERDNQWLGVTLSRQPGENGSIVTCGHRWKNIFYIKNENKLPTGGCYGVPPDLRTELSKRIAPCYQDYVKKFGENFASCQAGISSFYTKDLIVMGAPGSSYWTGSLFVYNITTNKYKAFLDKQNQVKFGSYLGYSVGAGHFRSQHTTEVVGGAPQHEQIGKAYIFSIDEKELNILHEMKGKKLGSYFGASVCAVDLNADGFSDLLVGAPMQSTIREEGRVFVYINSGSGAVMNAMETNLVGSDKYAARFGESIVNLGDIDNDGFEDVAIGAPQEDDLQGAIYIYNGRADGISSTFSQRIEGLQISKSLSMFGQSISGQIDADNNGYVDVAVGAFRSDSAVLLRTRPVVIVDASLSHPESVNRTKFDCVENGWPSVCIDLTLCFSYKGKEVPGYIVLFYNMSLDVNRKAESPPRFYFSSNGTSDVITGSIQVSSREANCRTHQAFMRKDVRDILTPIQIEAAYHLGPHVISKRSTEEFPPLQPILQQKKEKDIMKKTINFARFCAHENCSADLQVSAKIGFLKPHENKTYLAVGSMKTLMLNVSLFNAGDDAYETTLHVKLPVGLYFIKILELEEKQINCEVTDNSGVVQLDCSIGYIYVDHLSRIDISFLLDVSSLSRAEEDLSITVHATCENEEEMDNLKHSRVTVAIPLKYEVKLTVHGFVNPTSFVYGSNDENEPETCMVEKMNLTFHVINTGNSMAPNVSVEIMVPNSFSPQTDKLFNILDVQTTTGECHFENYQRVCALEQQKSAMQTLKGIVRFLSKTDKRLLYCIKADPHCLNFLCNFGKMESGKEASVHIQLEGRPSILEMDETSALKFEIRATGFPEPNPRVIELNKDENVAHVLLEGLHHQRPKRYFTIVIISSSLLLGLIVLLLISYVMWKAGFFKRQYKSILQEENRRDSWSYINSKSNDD

[8] = calorie-restriction mimetic ROS inhibitors, yeast – validation compound set, pilot screen (AID 2706;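 active = superoxide response below 65% of plate, a cut near 3 SD across the whole screen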;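 also: yeast exposed to compound for one week at 30 degrees C before staining; 100% = mean of all compound wells on the same plate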); conditions: S. cerevisiae aging, superoxide DHE fluorescence; at 10 µM; stronger effect = lower value
[9] = biological target: Beta-adrenergic receptor kinase 1 (Homo sapiens) (UniProt P25098); test: GRK2 binders displacing RNA aptamer, biochemical, validation, human GRK2, bead flow cytometry (AID 488806;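 active = aptamer binding inhibition above 30%, about 3 SD of noise from non-fluorescent compounds; inactive = inhibition at or below 30%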); conditions: bead-bound GRK2, FAM-aptamer displacement, at 10 µM, stronger effect = higher value
Sequence of Beta-adrenergic receptor kinase 1 (Homo sapiens) (P25098 whole entry, looked up): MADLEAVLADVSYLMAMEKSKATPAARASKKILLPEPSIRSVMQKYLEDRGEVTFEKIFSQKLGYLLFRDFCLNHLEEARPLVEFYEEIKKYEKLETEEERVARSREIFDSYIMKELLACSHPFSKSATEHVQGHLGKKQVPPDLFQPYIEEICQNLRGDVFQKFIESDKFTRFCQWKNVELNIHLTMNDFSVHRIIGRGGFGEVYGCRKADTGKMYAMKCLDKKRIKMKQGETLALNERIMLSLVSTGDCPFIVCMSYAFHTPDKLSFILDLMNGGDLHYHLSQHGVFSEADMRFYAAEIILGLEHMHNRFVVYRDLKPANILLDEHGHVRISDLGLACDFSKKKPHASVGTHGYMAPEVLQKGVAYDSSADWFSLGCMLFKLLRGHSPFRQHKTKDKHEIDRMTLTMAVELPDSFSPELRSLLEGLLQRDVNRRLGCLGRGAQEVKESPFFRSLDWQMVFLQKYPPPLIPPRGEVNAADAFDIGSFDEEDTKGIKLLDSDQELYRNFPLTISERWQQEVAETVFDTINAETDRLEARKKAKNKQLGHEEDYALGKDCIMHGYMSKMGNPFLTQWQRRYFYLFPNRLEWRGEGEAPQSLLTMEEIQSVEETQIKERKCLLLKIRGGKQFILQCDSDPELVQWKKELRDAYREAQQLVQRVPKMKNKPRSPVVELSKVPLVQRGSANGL

[10] = biological target: Beta-2 adrenergic receptor (Homo sapiens) (UniProt P07550); test: agonist-induced loss of surface beta2AR – cell-based, FAP fluorogen, flow cytometry, validation set, pilot screen (AID 504459;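 active = percent response above 42, roughly 3 SD of non-fluorescent test compounds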;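 also: agonist-driven loss of surface beta2AR via internalization measured by FAP dye flow cytometry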); conditions: Am2.2-beta2AR cells, at 10 µM, stronger effect = higher value
Sequence of Beta-2 adrenergic receptor (Homo sapiens) (P07550 whole entry, looked up): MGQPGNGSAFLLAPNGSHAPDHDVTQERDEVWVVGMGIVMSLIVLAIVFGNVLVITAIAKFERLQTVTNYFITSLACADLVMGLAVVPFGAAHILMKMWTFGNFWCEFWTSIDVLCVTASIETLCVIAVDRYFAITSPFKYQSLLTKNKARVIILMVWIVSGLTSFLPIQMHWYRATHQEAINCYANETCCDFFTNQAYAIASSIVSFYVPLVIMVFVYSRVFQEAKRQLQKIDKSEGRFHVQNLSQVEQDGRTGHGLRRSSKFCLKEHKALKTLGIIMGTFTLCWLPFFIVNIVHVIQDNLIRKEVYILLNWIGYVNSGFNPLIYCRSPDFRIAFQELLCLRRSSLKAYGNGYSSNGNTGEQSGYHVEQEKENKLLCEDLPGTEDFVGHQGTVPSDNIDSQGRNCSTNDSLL

[11] = biological target: AP-2 complex subunit beta (Homo sapiens) (UniProt P63010); test: beta-arrestin/AP2 interaction blockers – biochemical, validation set, GST-AP2 beads, flow cytometry, pilot screen (AID 504541;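 active = inhibition above 54%, about 3 SD of non-fluorescent compounds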;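 also: AP2 carries R879A mutation and is captured from E. coli lysate; bead-bound FITC arrestin peptide fluorescence measuring arrestin peptide binding to AP2; 0% = DMSO wells and 100% = excess unlabeled arrestin peptide control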); conditions: FITC arrestin peptide, at 10 µM, stronger effect = higher value, AP2 beta2 appendage fragment, R879A mutant
Sequence of AP-2 complex subunit beta (Homo sapiens) (P63010 whole entry, looked up, the tested form may be a part, one chain of several): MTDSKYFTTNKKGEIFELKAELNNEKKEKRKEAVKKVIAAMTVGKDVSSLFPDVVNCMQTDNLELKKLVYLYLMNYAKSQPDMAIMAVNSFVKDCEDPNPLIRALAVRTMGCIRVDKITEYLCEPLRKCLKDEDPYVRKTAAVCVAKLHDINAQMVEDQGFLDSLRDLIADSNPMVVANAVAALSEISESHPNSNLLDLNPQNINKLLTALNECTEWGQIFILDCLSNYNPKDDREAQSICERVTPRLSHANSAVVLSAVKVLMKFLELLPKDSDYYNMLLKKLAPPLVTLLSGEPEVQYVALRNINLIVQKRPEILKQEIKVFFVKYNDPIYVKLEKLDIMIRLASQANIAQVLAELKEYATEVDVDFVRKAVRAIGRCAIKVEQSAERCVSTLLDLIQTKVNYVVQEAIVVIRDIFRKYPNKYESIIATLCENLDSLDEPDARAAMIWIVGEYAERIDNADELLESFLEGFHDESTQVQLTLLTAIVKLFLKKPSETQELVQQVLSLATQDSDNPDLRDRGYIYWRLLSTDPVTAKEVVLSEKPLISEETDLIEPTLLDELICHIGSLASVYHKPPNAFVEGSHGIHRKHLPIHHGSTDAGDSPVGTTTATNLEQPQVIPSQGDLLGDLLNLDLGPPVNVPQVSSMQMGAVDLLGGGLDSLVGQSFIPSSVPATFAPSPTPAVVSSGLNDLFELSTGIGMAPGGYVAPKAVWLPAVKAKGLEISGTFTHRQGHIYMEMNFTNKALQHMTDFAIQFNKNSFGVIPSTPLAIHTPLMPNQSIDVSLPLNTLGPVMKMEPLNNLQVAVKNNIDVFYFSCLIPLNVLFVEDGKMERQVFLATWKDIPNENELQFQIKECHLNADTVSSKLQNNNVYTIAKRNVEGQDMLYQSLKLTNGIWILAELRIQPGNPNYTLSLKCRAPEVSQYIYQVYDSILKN

[12] = cytosolic pH regulators acting via V-ATPase – S. cerevisiae, pHLuorin, HTS validation (AID 504600; in the data active = response above about 15%;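 also: plate controls were DMSO for no effect and reference compound for full effect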); conditions: V-ATPase proton transport, at 10 µM, stronger effect = higher value
[13] = system: anti-desmoglein-3 scFv antibody binding to human DSG3; test: blockers of pathogenic pemphigus antibody–desmoglein-3 binding – biochemical, validation compound set, bead-based, flow cytometry, pilot screen (AID 588368); conditions: Protein G beads, DSG3-Fc, scFv-GFP binding, at 10 µM, stronger effect = lower value;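 also: signal is the median channel fluorescence of bead-bound GFP antibody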
[14] = Nile Red efflux blockade in pump-expressing yeast – validation compound set, multiplex, phenotypic, pilot screen (AID 588506;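 active = efflux inhibition above 0.42, the validation set average plus 4 SD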;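 also: Nile Red retained in cells so higher fluorescence means more efflux inhibition; 0 = negative control wells and 1 = enniatin B 25 µM full block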); conditions: S. cerevisiae pump-expressing triplex, Nile Red efflux flow cytometry; at 10 µM; stronger effect = higher value; the pumps come from Candida albicans
[15] = biological target: ATP-binding cassette sub-family B member 6 (Homo sapiens) (UniProt Q9NP58); test: blockers of ABCB6-driven porphyrin uptake – K562-ABCB6 cells, flow cytometry, validation set, pilot screen (AID 588550;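 active = inhibition above the screen-wide mean plus 3 SD, about 51%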;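 also: 0% = DMSO wells and 100% = benzethonium chloride 70 µM positive control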); conditions: K562-ABCB6 porphyrin accumulation, 1 h, at 10 µM, stronger effect = higher value
Sequence of ATP-binding cassette sub-family B member 6 (Homo sapiens) (Q9NP58 whole entry, looked up): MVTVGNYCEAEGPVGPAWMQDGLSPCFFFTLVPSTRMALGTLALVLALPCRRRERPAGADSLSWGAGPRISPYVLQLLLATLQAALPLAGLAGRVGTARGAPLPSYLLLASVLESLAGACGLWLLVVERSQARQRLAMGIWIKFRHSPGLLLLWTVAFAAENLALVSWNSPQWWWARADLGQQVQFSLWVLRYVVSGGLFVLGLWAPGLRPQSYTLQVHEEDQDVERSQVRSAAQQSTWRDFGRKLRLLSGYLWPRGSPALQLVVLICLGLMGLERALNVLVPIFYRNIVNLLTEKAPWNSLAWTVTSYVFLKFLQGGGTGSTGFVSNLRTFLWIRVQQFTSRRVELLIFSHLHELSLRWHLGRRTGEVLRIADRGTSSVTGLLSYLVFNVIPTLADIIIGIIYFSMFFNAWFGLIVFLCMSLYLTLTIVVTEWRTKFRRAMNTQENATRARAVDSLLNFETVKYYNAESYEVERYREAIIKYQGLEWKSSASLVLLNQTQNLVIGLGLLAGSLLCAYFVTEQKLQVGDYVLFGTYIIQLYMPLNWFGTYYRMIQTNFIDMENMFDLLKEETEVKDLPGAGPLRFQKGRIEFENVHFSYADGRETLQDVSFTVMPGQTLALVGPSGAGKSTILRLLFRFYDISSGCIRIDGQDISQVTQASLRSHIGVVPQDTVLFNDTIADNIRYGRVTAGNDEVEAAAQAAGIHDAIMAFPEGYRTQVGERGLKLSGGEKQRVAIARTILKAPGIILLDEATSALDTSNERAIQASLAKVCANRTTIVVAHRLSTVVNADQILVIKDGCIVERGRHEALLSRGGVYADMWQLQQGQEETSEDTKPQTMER

[16] = AML differentiation inducers, ER-HoxA9 marrow cells – cell-based, GFP/MAC1 double positive, flow cytometry, validation set, primary screen (AID 588685;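 active = differentiation response of at least 50%, scaled between solvent and reference control, from cells with both markers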;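 also: compound exposure lasts four days before antibody staining and flow analysis; 0% = DMSO wells and 100% = 5 µM fulvestrant positive control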); conditions: stronger effect = higher value, normalized: vehicle 0, fulvestrant 100

COc1ccc(O)c(C2=Nc3ccccc3N=C(c3ccccc3)C2)c1
58.3%: double positive events [6]
inactive: percent of DMSO control GFP [1] 94.6% | GFP response vs DMSO [2] 126% | percent response of DMSO control [3] 116% | GFP response vs DMSO [4] 71.5% | GFP response, % of DMSO [5] 85.2% | vesicle binding response [6] 139% | inhibition [7] -10% | superoxide response (% of plate) [8] 96.7% | aptamer binding inhibition [9] 4% | response [10] -11.7% | inhibition [11] 13% | response [12] -3.39% | binding (% of control) [13] 96.9% | efflux inhibition (fraction of control) [14] 0.34 | inhibition [15] 12% | differentiation response [16] 2.46%

O=C(Nc1cccc(Oc2c(F)c(F)c(F)c(F)c2F)c1)N1C[C@@H]2C[C@@H](C1)c1cccc(=O)n1C2
inactive: percent of DMSO control GFP [1] 100% | GFP response vs DMSO [2] 101% | percent response of DMSO control [3] 101% | GFP response vs DMSO [4] 98% | GFP response, % of DMSO [5] 101% | vesicle binding response [6] 215% | inhibition [7] 15.1% | superoxide response (% of plate) [8] 104% | aptamer binding inhibition [9] 2% | response [10] -14.9% | inhibition [11] -6.11% | response [12] 0.72% | binding (% of control) [13] 88% | efflux inhibition (fraction of control) [14] -0.35 | inhibition [15] -6% | differentiation response [16] 7.09%
63.7%: double positive events [6]

COc1ccc(-c2nc3c(=O)n(C)c(=O)[nH]c3n2CCc2ccccc2)cc1
inactive: percent of DMSO control GFP [1] 111% | GFP response vs DMSO [2] 103% | percent response of DMSO control [3] 115% | GFP response vs DMSO [4] 93.1% | GFP response, % of DMSO [5] 104% | vesicle binding response [6] 232% | inhibition [7] 13.2% | superoxide response (% of plate) [8] 107% | aptamer binding inhibition [9] 0% | response [10] 12.6% | inhibition [11] -0.08% | response [12] -6.09% | binding (% of control) [13] 99.3% | efflux inhibition (fraction of control) [14] -0.13 | inhibition [15] 3% | differentiation response [16] -23.2%
64%: double positive events [6]

C[C@]12CC[C@@H]3c4ccc(O)cc4CC[C@H]3[C@@H]1CC[C@@H]2OC(=O)CCC(=O)O
active: efflux inhibition (fraction of control) [14] 0.46
62.4%: double positive events [6]
inactive: percent of DMSO control GFP [1] 102% | GFP response vs DMSO [2] 103% | percent response of DMSO control [3] 91.3% | GFP response vs DMSO [4] 127% | GFP response, % of DMSO [5] 98.6% | vesicle binding response [6] 223% | inhibition [7] -15.8% | superoxide response (% of plate) [8] 86% | aptamer binding inhibition [9] -7% | response [10] 3.34% | inhibition [11] 50.5% | response [12] -4.55% | binding (% of control) [13] 105% | inhibition [15] -12% | differentiation response [16] 42.2%

O=C(NC(=S)Nc1ccc(N2CCN(C(=O)c3ccccc3)CC2)cc1)c1cccs1
51.4%: double positive events [6]
inactive: percent of DMSO control GFP [1] 96.3% | GFP response vs DMSO [2] 126% | percent response of DMSO control [3] 116% | GFP response vs DMSO [4] 77% | GFP response, % of DMSO [5] 96.1% | vesicle binding response [6] 106% | inhibition [7] -4.21% | superoxide response (% of plate) [8] 101% | aptamer binding inhibition [9] 0% | response [10] -15.7% | inhibition [11] -3.24% | response [12] 1.01% | binding (% of control) [13] 107% | efflux inhibition (fraction of control) [14] -0.28 | inhibition [15] 13% | differentiation response [16] -0.82%
